TGFb SMAD3 inh = blocks TGF-b signaling | HepG2 CAGA-GFP TGF-b/SMAD3 reporter, GFP fluorescence, 18 h; TGF-beta stimulated, 500 pg/mL final | Potency, µM (doses to about 46.1 µM), for inactives: top-dose activity, negative = inhibition, actives largely listed as inhibitors | AID 588855 | actives 1.2% (n = 410,000); also: % is scaled to controls: 0 for no effect and ±100 for the full control effect; nearly all actives have a fitted effect of over 65% in size
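Using HEPG2 CAGA-GFP reporter cells at 1000 cells/well, we pinned test compounds, stimulated with recombinant TGF-beta (500 pg/mL final) and measured total well GFP after 18 h.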
DT40 TDP1 no CPT = qHTS for Inhibitors of human tyrosyl-DNA phosphodiesterase 1 (TDP1): qHTS in cells in absence of CPT; DT40 Tdp1-/- hTDP1 cells, no CPT, ATP luminescence, 48 h; Potency, µM (titrated, usually from 46.2 µM), for the others: at the highest dose activity change, negative = growth inhibition, actives largely listed as inhibitors; actives 15% (n = 420,000); also: % is scaled to controls: 0 for no effect and ±100 for the full control effect; nearly all actives have a fitted effect of over 55% in size
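A cellular qHTS used chicken DT40 cells lacking endogenous Tdp1 but carrying stably transfected human TDP1. Compounds were applied without camptothecin, and cell growth kinetics were judged by ATP-dependent luminescence after ≥48 hr.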
HepG2 tox = HepG2 cytotoxicity, counter-screen for TGF-b inhibitors. HepG2 CAGA-GFP viability, ATP luminescence, 18 h. Potency, µM (doses to about 46.1 µM), inactives show at the highest dose activity change, negative = cytotoxicity, usual class: cytotoxic. actives 0.76% (n = 410,000)
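HepG2 CAGA-GFP cells (1000/well, DMEM with 1% FBS) received compound, then TGF-beta at 500 pg/mL final, and were incubated 18 hours at 37 degrees C. Viability was read by CellTiter-Glo luminescence. Media-only wells were set as complete cell-killing and DMSO as no toxicity.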
ATXN2 expr inh = inhibitors of ATXN2 expression | HEK-293 ATXN2-luciferase reporter, luminescence, 24 h | Potency, µM (doses to about 57 µM), inactives show at the top dose activity change, negative = inhibition, most hits filed as inhibitors | actives 0.72% (n = 360,000); also: % is scaled to controls: 0 for no effect and ±100 for the full control effect; nearly all actives have a fitted effect of over 55% in size
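ATXN2-luciferase reporter cells (luciferase flanked by upstream and downstream ATXN2 gene portions) were treated 24 h at 37 °C with compounds at up to 57 uM. SteadyGlo luminescence gave expression; GF-AFC fluorescence gave viability.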
TDP1 cell CPT = DT40-hTDP1 cell growth loss with CPT; chicken DT40 Tdp1-/-;hTDP1 cells + 20 nM CPT, ATP luminescence, 48 h; Potency, µM (titrated, usually from 46.2 µM), without a hit: at the top dose activity change, negative = growth inhibition, most hits filed as inhibitors; actives 12% (n = 420,000); AID 686979; also: % is scaled to controls: 0 for no effect and ±100 for the full control effect; nearly all actives have a fitted effect of over 55% in size
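Cell growth measured by CellTiter-Glo luminescence after a minimum 48 h, 37 C compound exposure with 20 nM CPT in Tdp1-knockout DT40 cells stably expressing hTDP1, seeded 400/well; qHTS titration format.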
S2 tox = reduces viability in counter-screen for ATXN expression inhibitors; Potency, µM (titrated, usually from 56.7 µM), actives largely listed as cytotoxic; actives 0.49% (n = 400,000); S2 cells (HEK-293 line with an ATXN2-luciferase reporter) viability, CellTiter-Fluor protease fluorescence, 24 h; also: nearly all actives have a fitted effect of over 40% in size
* = called active by the depositor; i = inactive; ? = inconclusive; · = no result given; ! = not confirmed by another sample; [ ] = another dose, or the depositor's remark. Rows were chosen to be rich in hits. Some 17% of all compounds tested hit in one or more screens of this group. Calls follow the shape of the dose curve; as a rule, active = well fitted curve in the direction sought with a large enough effect; inconclusive = small, poorly fitted or top-dose-only effect, or another doubt; inactive = no such curve, though single readings can be large; an effect the other way counts as inactive or inconclusive. Potency is read from the fitted curve at half-maximal effect.

SMILES	TGFb SMAD3 inh	DT40 TDP1 no CPT	HepG2 tox	ATXN2 expr inh	TDP1 cell CPT	S2 tox
COc1cc(N(C)C)c(OC)cc1/C=C1\C=Cc2ccccc21	-26.1%	12.6µM*	-24.3%	·	?	·
COCCCN=C(c1ccco1)n1c(=S)nc(-c2ccco2)n(CCCOC)c1=S	0.1%	?	-5.9%	24.0%	25.9µM*	i
O=C(CN1C(=O)CCc2cc(S(=O)(=O)N3CCOCC3)ccc21)Nc1cccc(Cl)c1	-17.7%	3.5%	1.2%	9.4%	-27.6%	i
O=C(c1ccc(F)cc1)C1CCN(CCn2c(=O)[nH]c3ccccc3c2=O)CC1	1.3%	?	-10.0%	-14.0%	7.31µM*!	i
COc1cc2nc(CC(O)c3nc4cc(OC)c(OC)cc4[nH]3)[nH]c2cc1OC (stereo unspecified)	1.5%	6.31µM*	5.8%	·	7.08µM*	·
COc1ccc(CNc2nc3ccccc3n2C)c(OC)c1	?	16.4µM*	-5.9%	-3.2%	?	·
CCN(CCCNC(=O)c1cc2c(-c3cccc(OC)c3)nn(C)c2s1)Cc1ccccc1	-2.9%	?	-14.2%	?	9.2µM*	?
COc1ccc(CN2CSC(=S)N(Cc3ccc(OC)cc3)C2)cc1	?	14.6µM*	12.6µM*	·	4.61µM*	?
CC[N+]1(C)CCC(O)(c2ccc(OC)cc2)C(C(=O)c2ccc(OC)cc2)C1 (stereo unspecified)	?	0.92µM*	-101.2%	?	0.651µM*	?
COc1ccc(/C=N/OCC(=O)N=Nc2c(O)[nH]c3ccc(Br)cc23)cc1OC	-12.9%	23.1µM*	-6.5%	10.8%	25.9µM*	i
CCOc1ccccc1C(=O)Nc1cc2c(cc1N1CCOCC1)n(C)c(=O)n2C	-1.6%	16.4µM*	-32.7%	3.4%	14.6µM*	i
Nc1nc(F)cc(N2CCCCCC2)n1	-17.4%	0.9%	-27.5%	-10.2%	-3.3%	i
S=c1[nH]nc(-c2cc(-c3ccccc3)n[nH]2)n1/N=C/C(Br)=C/c1ccccc1	11.2µM*	2.59µM*	-26.8%	?	2.91µM*	29.9µM*
O=C(Cn1ncc2c3ccccc3n(Cc3ccc(F)cc3)c2c1=O)N1CCN(c2ncccn2)CC1	-9.5%	16.4µM*	-5.6%	15.1%	18.4µM*	i
O=c1ccn([C@@H]2O[C@H](CNCc3ccccc3OCc3ccc(Cl)cc3Cl)[C@@H](O)[C@H]2O)c(=O)[nH]1	?	?	-36.3%	-11.5%	20.6µM*	i
Cc1ccc([N+](=O)[O-])cc1S(=O)(=O)Nc1ccccn1	-2.4%	-0.6%	-12.9%	8.7%	-1.3%	?
Cc1cc(Cl)c(S(=O)(=O)N2CCCC2)cc1OCC(=O)NC1CCCCC1	?	18.4µM*	-13.2%	-16.2%	14.6µM*	i
COc1cc(Br)c(CNc2cc(C)ccc2C)cc1OC	?	16.4µM*	-27.0%	·	?	i
O=C(c1ccc2c(c1)OCO2)N1CCN(c2ccccc2F)CC1	7.9%	-27.7%	-3.2%	33.8%	-10.9%	i
CCn1c(CN2CCOCC2)nc2cc(NC(=O)c3ccccc3[N+](=O)[O-])ccc21	13.9%	-17.3%	-34.2%	-24.9%	-20.9%	?
CCOC(=O)c1cnn2c(C(F)(F)F)cc(-c3ccccc3)nc12	-4.1%	-26.6%	1.4%	-11.9%	?	?
O=C1N(Cc2ccccc2)CC2(Br)COCOC12O (stereo unspecified)	-2.1%	3.26µM*	8.6%	9.2%	2.31µM*	i
Cc1ccc(-c2ccc(C3C4C=CCC(C)C4C(=O)N3Cc3ccccc3)c(F)c2)cc1 (stereo unspecified)	2.2%	·	-34.9%	·	·	·
CCc1ccc(-n2c(=O)c3c(C)c(C)sc3n(CC(=O)NCC3CCCO3)c2=O)cc1 (stereo unspecified)	1.8%	?	23.3%	7.4%	9.4%	?
COc1ccc(CN(C)C(=O)Cn2cc(C)c(=O)[nH]c2=O)cc1OC	1.4%	-1.2%	1.9%	2.0%	-19.6%	i
SMILES	TGFb SMAD3 inh	DT40 TDP1 no CPT	HepG2 tox	ATXN2 expr inh	TDP1 cell CPT	S2 tox
Cc1cccc(C)c1OCc1cc(C(=O)NCC2CC2)no1	0.0%	12.1%	-2.5%	8.8%	?	i
CC(C)c1onc(C(=O)NC2CCCCC2)c1[N+](=O)[O-]	-1.1%	20.6µM*	2.1%	21.5%	20.6µM*	i
C=CCNc1ncnc2c1cnn2-c1ccc(C)cc1C	2.9%	?	-3.8%	11.1%	-4.2%	i
CC(=O)Nc1cc(-c2cccc(C(=O)NCCN(C)C)c2)cn2c(-c3cccc(C(F)(F)F)c3)cnc12	?	?	12.6µM*	-2.6%	?	31.6µM*
CCOc1cc(C2C(C(=O)OC)=C(C)NC3=C2C(=O)c2ccccc23)c(Br)cc1O (stereo unspecified)	?	18.4µM*	-13.9%	-38.6%	?	?
O=C(O)CCCn1cc(NC(=O)c2cc(F)c(F)cc2Cl)cn1	2.8%	23.1µM*	-12.3%	-13.3%	?	i
COc1ccccc1CNC(=O)Cc1csc2nc(-c3ccc(Cl)cc3)cn12	-24.5%	?	-7.6%	2.0%	?	?
CCCCNC(=O)Nc1nnc(-c2ccc(OCC)cc2)o1	4.2%	?	0.4%	-8.0%	?	i
CCOC(=O)c1sc(NC(=O)C(CC)Sc2nnc3c4ccccc4n(CC)c3n2)nc1C (stereo unspecified)	3.2%	?	-4.6%	0.6%	6.51µM*	i
COc1cc(CN(C(=O)COc2ccc(Br)cc2)c2ccccn2)cc(OC)c1OC	-14.1%	16.4µM*	-15.6%	9.9%	16.4µM*	i
Cc1ccc(CNC(=O)c2nn(C)c3c2CS(=O)(=O)c2ccccc2-3)cc1	-10.4%	?	-8.4%	-0.1%	16.4µM*	i
COCCn1c(N2CCN(c3ccccc3)CC2)nc2c1c(=O)n(C)c(=O)n2C	1.5%	?	-2.3%	-21.4%	-26.3%	i
COc1cc(OC)c(OC)cc1CN1CCSCC1	12.8%	-1.7%	2.4%	-10.2%	-3.6%	?

Compound activity deposited in PubChem BioAssay by National Center for Advancing Translational Sciences (NCATS).
